The list is not random: actives were taken first. Their share in the collection is about 12%.
AmpC inh detg – qHTS Inhibitors of AmpC Beta-Lactamase (assay with detergent); AID 485294, 2010; Potency, µM (doses to about 114 µM), inactives show at the highest dose activity change, negative = inhibition, most hits filed as inhibitors; hit rate 0.041% among 370,000; AmpC hydrolysis of nitrocefin, absorbance 480 nm, 0.01% Triton;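 also: 0% = no-compound wells and -100% = no-enzyme wells; nearly all actives have a fitted effect of over 25% in size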
Target sequence (P00811 whole entry, looked up): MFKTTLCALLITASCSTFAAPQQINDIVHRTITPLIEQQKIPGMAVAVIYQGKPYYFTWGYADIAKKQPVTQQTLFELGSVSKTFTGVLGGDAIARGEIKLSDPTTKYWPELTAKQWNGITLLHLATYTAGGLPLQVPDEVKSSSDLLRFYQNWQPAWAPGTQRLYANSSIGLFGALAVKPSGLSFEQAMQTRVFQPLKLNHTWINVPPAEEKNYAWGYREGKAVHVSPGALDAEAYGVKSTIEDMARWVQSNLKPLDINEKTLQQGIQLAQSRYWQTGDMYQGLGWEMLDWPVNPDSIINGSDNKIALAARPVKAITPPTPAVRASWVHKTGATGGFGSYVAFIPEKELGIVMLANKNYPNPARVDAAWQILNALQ
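AmpC (5.3 nM in the dispensed reagent) in 20 mM phosphate pH 7.0 with 0.01% (detergent screen) or 0.0001% Triton X-100 was preincubated with compounds for 15 min at room temperature. Nitrocefin was then added from an 800 uM solution, and hydrolysis was followed at 480 nm.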
SARS PLpro yeast – qHTS of Yeast-based Assay for SARS-CoV PLP; S. cerevisiae expressing SARS-CoV PLpro, growth rescue; Potency, µM (doses to about 32.9 µM), for inactives: at the highest dose activity, positive = growth rescue, hits mostly activators; hit rate 0.19% among 330,000; AID 485353, 2010; calls by dose curve; also: 0% is about no effect; nearly all actives have a fitted effect of over 55% in size
Pf growth 48h – Primary qHTS for delayed death inhibitors of the malarial parasite plastid, 48 hour incubation. P. falciparum luciferase growth in erythrocytes, 48 h. Potency, µM (series often up to 28.7 µM), for inactives: at the highest dose activity change, negative = inhibition, hits mostly inhibitors. hit rate 5.9% among 310,000. AID 504832, 2011; also: % is scaled to controls: 0 for no effect and ±100 for the full control effect
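Firefly luciferase activity from engineered P. falciparum reports growth; inhibitors lower the luminescent signal. Cultures contained 2% hematocrit erythrocytes at 0.1% final parasitemia.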
Pf growth 96h – Primary qHTS for delayed death inhibitors of the malarial parasite plastid, 96 hour incubation; P. falciparum luciferase reporter growth, 96 h; Potency, µM (doses to about 28.7 µM), inactives show at the top dose activity change, negative = inhibition, actives largely listed as inhibitors; hit rate 6.9% among 320,000; AID 504834, 2011; also: % is scaled to controls: 0 for no effect and ±100 for the full control effect
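Parasite growth measured via integrated firefly luciferase reporter in P. falciparum. Infected erythrocytes at 2% hematocrit, 0.05% parasitemia final were treated 96 hours at 37 C under 5% CO2, and luminescence was read.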
Sm TGR inh – qHTS Assay for the Inhibitors of Schistosoma Mansoni Peroxiredoxins | hit rate 3% among 360,000 | Potency, µM (top dose mostly 114 µM), without a hit: at the top dose activity change, negative = inhibition, usual class: inhibitors | purified TGR, DTNB reduction, TNB absorbance 405 nm; also: % is scaled to controls: 0 for no effect and ±100 for the full control effect; nearly all actives have a fitted effect of over 60% in size
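TGR 20 nM + NADPH 100 uM (dispensed conc.), cpd preinc 15 min RT; start with NADPH (500 uM addition) then DTNB (15 mM addition). Kinetic TNB absorbance, 405 nm filter. Four-parameter Hill fit across titration.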
AmpC no deterg – qHTS Inhibitors of AmpC Beta-Lactamase (assay without detergent) | hit rate 0.52% among 330,000 | AmpC nitrocefin hydrolysis, absorbance 480 nm, 0.0001% Triton | Potency, µM (doses to about 57.1 µM), for the others: at the highest dose activity change, negative = inhibition, actives largely listed as inhibitors;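 also: plate controls were no compound for no effect and no enzyme for full effect; nearly all actives have a fitted effect of over 20% in size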
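20 mM phosphate pH 7.0 + 0.01% (detergent screen) or 0.0001% Triton X-100; 5.3 nM AmpC reagent; cpd preinc 15 min RT; nitrocefin (800 uM stock) to start; A480 q20 s × 4 min; Activity was normalised to no-enzyme and no-compound control wells.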
Numbers without * were called inactive; ? = inconclusive; / = no result given; [ ] = dose if it differs, or a comment. Unless noted, calls follow the shape of the dose curve; as a rule, active = well fitted curve in the direction sought with a large enough effect; inconclusive = small, poorly fitted or top-dose-only effect, or another doubt; inactive = no such curve, though single readings can be large; an effect the other way counts as inactive or inconclusive. Potency is read from the fitted curve at half-maximal effect.

SMILES	AmpC inh detg	SARS PLpro yeast	Pf growth 48h	Pf growth 96h	Sm TGR inh	AmpC no deterg
COC(=O)C1=C(C)NC(=O)NC1c1ccc(-c2ccc(F)cc2)o1 (stereo not drawn)	0%	0%	?	?	14µM*	-19%
CCCOP(=O)(c1ccc(N(C)C)cc1)C(Nc1ccccc1)c1ccc(N(C)C)cc1 (stereo not drawn)	-8%	-2%	2.6µM*	8.3µM*	-12%	135%
CC(C)(C)c1ccc(S(=O)(=O)N2CC(=O)Nc3ccccc32)cc1	?	0%	/	-9%	-23%	-18%
COc1cccc(N2CC(C(=O)N3CCC4(CC3)CC(=O)c3ccccc3O4)CC2=O)c1 (stereo not drawn)	1%	0%	?	61%	6%	107%
CC1Sc2ccc(S(=O)(=O)CCC(=O)N3CCN(c4ccccc4F)CC3)cc2NC1=O (stereo not drawn)	-15%	16%	?	-26%	-20%	17%
CCCOP(=O)(OCCC)C(Nc1cccc(C(F)(F)F)c1)c1ccc(C)cc1 (stereo not drawn)	-6%	-24%	?	12µM*	-25%	33%
COc1ccc(S(=O)(=O)N2CCN(CC(=O)Nc3cc(Cl)ccc3Cl)CC2)cc1	?	0%	-9%	10%	-2%	-6%
Nc1c([N+](=O)[O-])c(=O)oc2ccccc12	?	2%	-1%	348%	-5%	-7%
CCOC(=O)C(CC(C)C)CP(=O)(O)CNC(=O)OCc1ccccc1 (stereo not drawn)	-14%	-8%	0%	7.4µM*	-33%	-20%
CCOc1ccc(N(Cc2cc3cc(C)ccc3[nH]c2=O)C(=O)c2cccc(Cl)c2)cc1	11%	/	/	/	10%	/
COCCOC(=O)C1=C(C)NC(=O)NC1c1ccc(-c2cc(Cl)ccc2Cl)o1 (stereo not drawn)	-7%	0%	-13%	42%	18µM*	4%
O=C(NCCc1ccc(Cl)cc1)c1cnc2sc(N3CCCCC3)nn2c1=O	7%	/	/	/	12%	/
O=C(c1cc(C(=O)NCCc2ccccc2)c(=O)n(CCc2ccccc2)c1)c1cc(Cl)ccc1O	-12%	-2%	0.83µM*	0.41µM*	1%	-45%
CCCc1ccc(C(=O)CCC(=O)NNC(=O)c2ccncc2)cc1	?	5%	24%	?	0%	-5%
CCOC(=O)Cn1c(=O)oc2cc(S(=O)(=O)N3CCc4ccccc43)ccc21	-12%	3%	/	13µM*	-31%	18%
CCC(=O)N(Cc1cc2cc(C)c(C)cc2[nH]c1=O)C1CCCCC1	?	-9%	?	52%	-27%	38%
CC1Cc2ccccc2N1C(=O)CSc1nccc(=O)[nH]1 (stereo not drawn)	3%	-1%	8%	36%	0%	5%
Cc1c(NC(=O)C(C)Sc2ccccc2)c(=O)n(-c2ccccc2)n1C (stereo not drawn)	-2%	-7%	/	-20%	0%	-4%
Cn1c(=O)oc2cc(S(=O)(=O)CCC(=O)NCc3ccccc3)ccc21	26%	/	/	/	9%	/
CC(C)(C)c1csc(NC(=O)Cc2ccc(S(=O)(=O)N3CCOCC3)s2)n1	0%	-4%	?	10µM*	-13%	-12%
CCCn1c(C(C)Nc2nc(-c3cccc(Br)c3)cs2)nc2ccccc21 (stereo not drawn)	?	-3%	-10%	?	-1%	-37%
CCOc1ccc(C(=O)/C=C/c2cn(CC(O)CN3CCc4ccccc43)c3ccccc23)cc1 (stereo not drawn)	23%	/	/	/	5%	/
CCN(CC)CCCNC(=O)c1cc2c(=O)n(C)c3ccccc3c2n1C	-12%	2%	/	10µM*	-32%	0%
COc1ccc(NC(=O)Nc2ccccc2F)cc1	-16%	-2%	/	324%	0%	-9%
O=c1cc(-c2ccccc2)[nH]c2ccc(F)cc12	-9%	9%	0.59µM*	1.5µM*	-12%	-23%
SMILES	AmpC inh detg	SARS PLpro yeast	Pf growth 48h	Pf growth 96h	Sm TGR inh	AmpC no deterg
O=c1cc(-c2ccccc2)[nH]c2cc(Cl)ccc12	-7%	-1%	4.7µM*	8.3µM*	-11%	4%
O=C(c1cc2cc(F)ccc2[nH]1)N1CCC(Cc2ccccc2)CC1	1%	0%	?	?	3%	-14%
O=C(Nc1ccc2c(c1)OCCO2)c1cccs1	-10%	-76%	97%	2.6µM*	0%	-25%
CC1CCN(c2nc(-c3ccccc3O)nc3ccccc23)CC1	3%	2%	?	19%	-23%	-9%
Cc1cc(CNC(=O)C2CCC(=O)N(CCc3cccc(F)c3)C2)on1 (stereo not drawn)	3%	-2%	-2%	13µM*	20%	-5%
Cc1ccc(-c2nc3ccsc3c(=O)[nH]2)cc1	-2%	-1%	2.1µM*	480%	7%	-26%
CC(C)(C)OC(=O)NCCCCCNC(=O)c1[nH]cnc1C(=O)N[C@@H](CCCCNC(=O)OC(C)(C)C)C(=O)OC(C)(C)C	8%	0%	9.3µM*	0%	1%	216%
O=C(Nc1ccc(F)cc1)N1CCOCC1	?	9%	20%	?	5%	-6%
CC(C)(C)OC(=O)NCCCC[C@H](NC(=O)c1nc[nH]c1C(=O)NCc1ccc(CNC(=O)OC(C)(C)C)cc1)C(=O)OC(C)(C)C	-11%	-2%	?	12µM*	0%	94%
CC(C)(C)OC(=O)NCCCC[C@H](NC(=O)c1nc[nH]c1C(=O)NCC(=O)OCc1ccccc1)C(=O)OC(C)(C)C	?	0%	?	0%	0%	194%
Oc1ccc(C2C=C(c3ccc(F)cc3)Nc3ncnn32)cc1 (stereo not drawn)	-1%	1%	12%	?	45µM*	-27%
CCOP(=O)(OCC)C(Nc1cccc([N+](=O)[O-])c1)c1ccc(OC)cc1 (stereo not drawn)	0%	1%	?	?	2%	93%
COc1ccc([C@@H]2[C@@H]3C(=O)N(C(C)(C)C)C(=O)[C@@H]3[C@]3(Cc4ccccc4)C(=O)N(c4ccc(C)cc4)C(=O)N23)cc1	-3%	3%	?	?	-8%	92%
C=C(C)Cc1c(C)c(C#N)c2nc3ccccc3n2c1NCCCN(C)C	4%	-1%	?	9.3µM*	2%	-8%
Cc1ccc2sc(N(CCCN(C)C)C(=O)c3ccc(S(=O)(=O)N(C)C)cc3)nc2c1C	1%	-1%	?	?	12%	147%
COc1cc(-c2ccc(Nc3ccccc3C(=O)O)c(OC)c2)ccc1Nc1ccccc1C(=O)O	2%	4%	?	?	45µM*	-57%
CCc1ccc(/C=N/NC(=O)c2c[nH]c3ccccc23)s1	-1%	8%	25%	?	0%	22µM*
